Reference: PubChem BioAssay (EPA / NIEHS)
The source made the active and inactive calls. The calls were made as follows: active = hit-call score of the fitted dose curve at least 0.9, where 1 is the maximum; inactive = score below 0.9.

Experiment: ATG_M_19_CIS: Attagene CIS-FACTORIAL HepG2 Assay for M19 Transcription Factor (Internal Marker) (AID 2282939)
Conditions: HepG2 Attagene CIS-FACTORIAL M19 internal marker reporter; actives raise or lower the signal
Description: ATG_CIS is a cell-based, multiplexed-readout assay that uses HepG2, a human liver cell line, with measurements taken at 24 hours after chemical dosing in a 24-well plate.ATG_M_19_CIS is one of 52 assay component(s) measured or calculated from the ATG_CIS assay. It is designed to make measurements of mRNA induction, a form of inducible reporter, as detected with fluorescence intensity signals by Reverse transcription polymerase chain reaction (RT-PCR) and Capillary electrophoresis technology.Data from the assay component ATG_M_19_CIS was analyzed into 1 assay endpoint. This assay endpoint, ATG_M_19_CIS, was analyzed with bidirectional fitting relative to DMSO as the negative control and baseline of activity. Using a type of inducible reporter, measures of mRNA for gain or loss-of-signal activity can be used to understand the background control at the transcription factor-level as they relate to the gene . Furthermore, this assay endpoint can be referred to as a secondary readout, because this assay has produced multiple assay endpoints where this one serves a background control function. To generalize the intended target to other relatable targets, this assay endpoint is annotated to the background measurement intended target family, where the subfamily is internal marker.
Human liver HepG2 cells are transiently transfected with multiple reporter transcription units (MRTUs) in 6-well plates using FuGene 6 reagent (Roche; 3 ml FuGene/1 mg DNA). The MRTU constructs are regulated by a cis-regulating element (promoter). […] A major difference between the CIS and TRANS system is that in CIS activities of endogenous TFs are measured, whereas the TRANS assay evaluates changes in activities of exogenous, chimeric NR-Gal4 proteins. […] At the end of 24 hour incubation, total RNA was isolated using TriZol reagent (Invitrogen). The isolated RNA is then reverse-transcribed using oligo(dT) primer and Mo-MLV reverse transcriptase (Invitrogen) with DNAse I (Ambion) treatment for 30 min. The one-tenth of the produced cDNA was amplified by PCR using Taq DNA polymerase (Invitrogen) and two reporter sequence-specific primers. The PCR products were fluorescently labeled by primer extension with 6-arboxyfluorescein (6-FAM) 5'-labeled reporter sequence-specific primer (2 min at 95 C, 20 s at 68 C and 10 min at 72 C) and these products were digested with 5U of HpaI (New England Biolabs) for 2h at 37 C. The fragments were purified using Qiaquick PCR columns (Qiagen), analyzed on an ABI 3130xL genetic analyzer (Applied Biosystems) with peak positions identified by using a set of X-rhodamine (ROX)-labeled MapMarker1000 molecular weight standards (BioVentures). The raw capillary electrophoresis data was processed using Attagraph software (Attagene).

outcome, inactive:
C=C(C)C(=O)OCc1ccccc1
O=C(O)CN(CCN(CC(=O)O)CC(=O)O)CCN(CC(=O)O)CC(=O)O
CC1(C)[C@H]2CC[C@]1(C)[C@H](O)C2
O=[N+]([O-])c1cc(C(F)(F)F)ccc1Cl
S=C(S)NCCNC(=S)S
OCCOCCOCCOCCO
CN(C)c1ccc(O)c2c1C[C@H]1C[C@H]3[C@H](N(C)C)C(=O)C(C(N)=O)=C(O)[C@@]3(O)C(=O)C1=C2O
CC(C)=CCC[C@H](C)CC=O
O=C(O)c1snc(Cl)c1Cl
CCCCC(CC)COCCC#N (stereo not given)
Cc1ccc(Nc2ccc(O)c3c2C(=O)c2ccccc2C3=O)cc1
CCCCCC(=O)OCCc1ccccc1
CN(CCOc1ccc(CC2SC(=O)NC2=O)cc1)c1ccccn1 (stereo not given)
ClCCCl
CCCc1c(OCCCOc2ccc(OCC(=O)O)cc2)ccc(C(C)=O)c1O
CCCCOCCOCCSC#N
C=C(C)C(=O)Nc1ccc(Cl)c(Cl)c1
CC(C)(C#N)c1cc(Cn2cncn2)cc(C(C)(C)C#N)c1
CC(C)=CCO
CCCCCCCCCCCCN(CCCCCCCCCCCC)CCCCCCCCCCCC
CCCCCCCCCCCCCCCCCC(=O)OCC(CC)CCCC (stereo not given)
O=C1CCCCCCCCCCOCCCCO1
CC(CN1c2ccccc2Sc2ccccc21)N(C)C (stereo not given)
Cc1ncc([N+](=O)[O-])n1C
COc1ccc(OC)c(OC)c1
CCCCCC(CO)CCC (stereo not given)
C=CC[N+](C)(C)CC=C
O=c1[nH]c(=O)n([C@H]2CCCO2)cc1F
CCCCCCCCCCC(CO)CCCCCCCC (stereo not given)
C=C[Si](OCC)(OCC)OCC
O=C1CCc2ccccc2O1
Nc1cc([N+](=O)[O-])ccc1O
CC(C)=CCCC(C)CC=O (stereo not given)
CC(C)C1CCC(O)CC1 (stereo not given)
CC(=O)[O][Al][O]C(C)=O
O=S(=O)(O)c1ccc(O)c2ncccc12
CC(c1cc2ccccc2s1)N(O)C(N)=O (stereo not given)
CC(C)C[C@H]1C(=O)N2CCC[C@H]2[C@]2(O)O[C@](NC(=O)[C@@H]3C=C4c5cccc6[nH]c(Br)c(c56)C[C@H]4N(C)C3)(C(C)C)C(=O)N12
CC(C)(Oc1ccc(CCNC(=O)c2ccc(Cl)cc2)cc1)C(=O)O
NNc1nc(-c2ccc(N)cc2)cs1
